Experimental data published in PubChem BioAssay AID602 (SRMLSC, 2007).
The whole screen tested about 85,000 compounds, of which about 35 (0.04%) were called active.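 The calls were made as follows: active = viability drop by adding the cancer drug above about 55%, with treated viability meeting a 40% cutoff (limit read from the data); inactive = the rest, inconclusive results apart.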 For the sample, actives were picked, then their nearest neighbours and some compounds at random.

Test: reversal of MRP1-mediated doxorubicin resistance, primary screen, H69AR cells, doxorubicin co-treatment (AID 602);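 as to differential viability (reversal): larger differential means the compound sensitizes cells more to doxorubicin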
Conditions: CellTiter-Glo, 72 h, at 10 µM; for differential viability (reversal): stronger effect = higher value
[1] = H69AR cells + 2 uM doxorubicin, measured here: viability with 2 uM doxorubicin, stronger effect = lower value
[2] = H69AR cells, measured here: cytotoxicity without doxorubicin

SMILES | differential viability (reversal) (H69AR cells + 2 uM doxorubicin) | viability [1] [%] | viability [2] [%]
COC(=O)CNC(=O)c1ccccc1F | -4.37% (inactive) | 89.6 | 85.2
CC(C)(C)NC(=O)Cn1c(SCC(=O)Nc2nccs2)nc2ccccc21 | 7.96% (inactive) | 84.5 | 92.5
CCN(CC(=O)Nc1ccccc1OC)C(=O)Cn1cnc2ccccc2c1=O | 8.46% (inactive) | 84.2 | 92.7
CS(=O)(=O)N(CC(O)Cn1c2ccccc2c2ccccc21)c1cccc2ccccc12 (stereo not drawn) | -10.3% (inactive) | 12 | 1.71
Cc1nnc(SCC(=O)NC2CCCC2)s1 | 7.72% (inactive) | 107 | 115
CCn1nccc1C(=O)Nc1ccc(Cl)c(Cl)c1 | 8.65% (inactive) | 68.4 | 77
CCOc1ccc(N=Cc2c(O)n(-c3cccc(C)n3)c(=O)c3ccccc23)cc1 | 10.8% (inactive) | 80.7 | 91.4
Cc1cccc(C)c1OC(=O)CSc1nnc(-c2ccccc2)o1 | 9.93% (inactive) | 88.5 | 98.4
O=C(Nc1ccc2oc(-c3ccc4ccccc4c3)nc2c1)c1cccs1 | -0.32% (inactive) | 2.97 | 2.65
COc1ccc(CCNS(=O)(=O)c2ccc(Cl)s2)cc1OC | 13.7% (inactive) | 79.3 | 93
CCOC(=O)Cc1csc(NC(=O)CSc2nnc(-c3cccnc3)n2Cc2ccco2)n1 | 14.6% (inactive) | 85.7 | 100
O=c1cc(CN2CCN(c3cccc(Cl)c3)CC2)c2cc3c(cc2o1)CCCC3 | 36.9% (inactive) | 82.6 | 120
CCOC(=O)/C(C#N)=C\c1c(C)cc(C)c(COC(C)=O)c1C | 5.79% (inactive) | 89.3 | 95.1
Cc1ccc(NC(=O)Nc2ccc3oc(C)nc3c2)cc1 | -17% (inactive) | 91.5 | 74.5
Cc1ccc(C(=O)N/N=C/c2sc(=O)n(Cc3cccc(C(=O)O)c3)c2Cl)cc1 | -5.62% (inactive) | 92.7 | 87.1
COc1cccc(OCc2cc(/C=N/NC(=O)c3nc(Cl)c(Cl)c(N)c3Cl)ccc2OC)c1 | -32.4% (inactive) | 52.1 | 19.7
COC(=O)C1=C(C(=O)OC)C2(OC1c1ccc(Br)cc1)C(=O)c1ccccc1C2=O (stereo not drawn) | 12.1% (inactive) | 94 | 106
O=C1CC(Sc2ncn[nH]2)C(=O)N1c1ccccc1 (stereo not drawn) | 9.11% (inactive) | 87 | 96.1
CCOC(=O)c1c(N)sc(C(C)=O)c1C | 11.1% (inactive) | 81.7 | 92.8
CCCC1NC(=O)NC(C)=C1C(=O)OCC (stereo not drawn) | 2.9% (inactive) | 96.9 | 99.8
CCn1nccc1C(=O)Nc1ccc(S(=O)(=O)NC23CC4CC(CC(C4)C2)C3)cc1 | -7.56% (inactive) | 84 | 76.5
O=C(NC1CCCC1)C(c1ccccn1)N(C(=O)c1csnn1)C1CCCC1 (stereo not drawn) | 0.73% (inactive) | 80.5 | 81.2
Cc1cccc(S(=O)(=O)CC(=O)Nc2nc(-c3ccccc3)cs2)c1 | 12.9% (inactive) | 86.8 | 99.7
O=S(=O)(N1CCCCC1)N1CCNCC1 | -0.65% (inactive) | 101 | 100
CC(C)CCOc1ccc(C(=O)C[N+]2(C)CCOCC2)cc1 | 16.9% (inactive) | 86 | 103
O=S(=O)(Cc1cc(Sc2ccccc2)nc(-c2ccccc2)n1)c1ccccc1 | -7.14% (inactive) | 91.4 | 84.3

SMILES | differential viability (reversal) (H69AR cells + 2 uM doxorubicin) | viability [1] [%] | viability [2] [%]
CSc1ccccc1NC(=O)c1cc(C2CC2)on1 | -6.53% (inactive) | 97.2 | 90.7
CCN1C(=O)/C(=C2/Sc3ccc(OC)cc3N2C)SC1=Nc1ccc(C)cc1 | -4.5% (inactive) | 70.6 | 66.1
CCCOn1c(-n2nc(C)cc2C)nc2ccccc2c1=O | 4.29% (inactive) | 89.5 | 93.8
CCOc1cc2[nH]c(=S)n(CCN3CCCCC3C)c(=O)c2cc1OCC (stereo not drawn) | 3.92% (inactive) | 78.5 | 82.5
Nn1c(SCC(=O)NC2CCCC2)nnc1-c1ccccc1F | 13.3% (inactive) | 88.7 | 102
CC(=O)c1ccc2c(c1)c1ccccc1n2CC(C)C | -0.04% (inactive) | 73.3 | 73.2
O=C(CCS(=O)(=O)c1cccc2nsnc12)N1CCN(c2ccccc2F)CC1 | 10.9% (inactive) | 80 | 91
Cc1csc(OCC(=O)Nc2ccc(C)c(C)c2)n1 | 0.06% (inactive) | 107 | 107
Cc1ccc(NC(=S)NC(NC(=O)Cc2cccc3ccccc23)C(Cl)(Cl)Cl)cc1 (stereo not drawn) | 0.19% (inactive) | 0.8 | 0.99
O=C(COC(=O)c1n[nH]c2ccccc12)NCc1ccccc1 | 1.28% (inactive) | 95.4 | 96.7
COCCn1c(=S)[nH]c2cc(C(=O)NCCc3ccc(OC)c(OC)c3)ccc2c1=O | 2.26% (inactive) | 75.8 | 78.1
COc1ccc(C(C#N)N2N=C(C)CC2(C)C)cc1 (stereo not drawn) | 15.2% (inactive) | 89.1 | 104
Cc1nnc(NCCO)c2ccccc12 | 7.47% (inactive) | 82.3 | 89.8
Cc1cnc(NC(=O)C2CCCC2)s1 | -2.44% (inactive) | 100 | 97.7
CC1(C)COC(c2cccn2Cc2ccccc2Cl)=N1 | 13.1% (inactive) | 90.7 | 104
Cc1cccc(N2CCN(C(c3ccc(N(C)C)cc3)c3nnnn3C(C)(C)C)CC2)c1C (stereo not drawn) | 2.35% (inactive) | 81 | 83.3
CCc1c(C)sc(NC(=O)c2cccs2)c1C(N)=O | 4.09% (inactive) | 95.6 | 99.7
CS(=O)(=O)N(CC(=O)Nc1ccc(Cl)c(Cl)c1)C1CCCCC1 | -18.2% (inactive) | 34.8 | 16.6
CCC(O)CNc1nc(-n2nc(C)cc2C)nc2sc3c(c12)CC(C)(C)OC3 (stereo not drawn) | -4.15% (inactive) | 48.8 | 44.6
CCCC(C)C(=O)Nc1ccc(NC(C)=O)cc1 (stereo not drawn) | 22.1% (inactive) | 80.5 | 103
COCCn1c(C)cc(C2=NNC(=Nc3ccc(F)cc3)SC2)c1C | -17.5% (inactive) | 106 | 88.2
COc1ccc(-n2nc(C(=O)NCC(=O)Nc3cccc(C)n3)c3ccccc3c2=O)cc1 | -0.23% (inactive) | 74.5 | 74.2
O=C(CCN1C(=O)c2ccccc2C1=O)Nc1cccc(F)c1 | 0% (inactive) | 98.2 | 98.2
CCc1ccc(CNC(=O)C2CC(=O)N(CCc3ccc(C)cc3)C2)cc1 (stereo not drawn) | 1.99% (inactive) | 97.6 | 99.5
COc1ccc(-c2nnc(SCC(=O)c3ccc4c(c3)OCCO4)o2)cc1 | 2.52% (inactive) | 99.1 | 102
O=C(c1cccc(F)c1)N1CCC(O)(c2cccnc2)CC1 | 5.21% (inactive) | 82.9 | 88.1

SMILES | differential viability (reversal) (H69AR cells + 2 uM doxorubicin) | viability [1] [%] | viability [2] [%]
CC/C(O)=N\S(=O)(=O)c1ccc(N=NN(C)C)cc1 | -1% (inactive) | 86.7 | 85.7
CC(=O)NC1(c2cccc(F)c2)CCN(CC(=O)NC(C)C)CC1 | -7.86% (inactive) | 90.6 | 82.8
CS(=O)(=O)N(Cc1ccc(Cl)cc1)c1ccc(C(=O)NCCSCc2ccco2)cc1 | -17.6% (inactive) | 111 | 93.7
Cc1ccc(O)c(CNc2nc3ccccc3n2C)c1 | 3.81% (inactive) | 84.6 | 88.4
O=C(c1ccc(Cl)c(Cl)c1)N1CCCC1 | -4.92% (inactive) | 100 | 95.3
COc1ccccc1C(c1nnnn1C(C)(C)C)N1CCN(Cc2ccccc2)CC1 (stereo not drawn) | 9.02% (inactive) | 76.2 | 85.2
CCOC(=O)C(C)Sc1nc2ccccc2c(=O)n1CC1CCCCC1 (stereo not drawn) | 7.81% (inactive) | 74.6 | 82.4
CCOc1c(Br)cc(/C=C2\C(=O)N(CCC#N)N=C2C)cc1OC | -46.8% (inactive) | 73 | 26.2
CCN(c1ccccc1)S(=O)(=O)c1ccc(NC(=O)C(C)(C)C)cc1 | -29.8% (inactive) | 64.7 | 34.8
CC1=CC(C)(C)Nc2ccc(OC(=O)C(Cc3ccccc3)N3C(=O)C4CCCCC4C3=O)cc21 (stereo not drawn) | 11.8% (inactive) | 68.5 | 80.3
O=C(NCc1ccco1)c1ccc(Cn2c(=O)c3sccc3n(Cc3ccc(F)cc3)c2=O)cc1 | 11.8% (inactive) | 70.9 | 82.7
Cc1ccccc1N1CCN(CCCOc2ccc3c(C)cc(=O)oc3c2)CC1 | -14.1% (inactive) | 72.8 | 58.7
CCOC(=O)C1=C(C)NC2=C(C(=O)CC(C)(C)C2)C1c1ccsc1 (stereo not drawn) | -1.33% (inactive) | 85.8 | 84.5
CCOc1cccc(C(=O)Nc2nnc(-c3cccs3)s2)c1 | -41.2% (inactive) | 103 | 62.1
CCC(C)(C)n1nnnc1CN1CCN(c2nc3ccc(C)cc3cc2C#N)CC1 | 0.16% (inactive) | 81.3 | 81.4
Cc1[nH]n(-c2ccc([N+](=O)[O-])cc2)c(=O)c1C=NCCN1CCN(C(=O)c2ccccc2F)CC1 | -1.07% (inactive) | 40.5 | 39.4
COc1ccc(NC(=O)Nc2ccc3nc(C)c(C)nc3c2)cc1 | 5.42% (inactive) | 85.3 | 90.7
CC(c1ccco1)N(C(=O)Nc1ccccc1)C1CCCCC1 (stereo not drawn) | 8.57% (inactive) | 69.1 | 77.7
Cc1cc(O)cc(O)c1C(=O)Cc1cnn(-c2ccccc2)c1 | 13% (inactive) | 66.8 | 79.8
CCCNC(=O)c1ccccc1NC(=O)CSCc1ccc(OC)cc1 | 16.1% (inactive) | 67.8 | 83.9
CC(C)CC(N=C1NC(C)(C)Cc2ccccc21)C(=O)O (stereo not drawn) | 9.71% (inactive) | 98.6 | 108
O=C1C2C3C=CC(C4CC34)C2C(=O)N1/N=C/c1ccc(-c2ccccc2[N+](=O)[O-])o1 (stereo not drawn) | 16.1% (inactive) | 70.3 | 86.5
CCOc1ccc(Nc2nc(Cc3nnc(SCC(=O)c4ccc(C)cc4)o3)cs2)cc1 | -4.34% (inactive) | 92.9 | 88.6
Cc1ccc(S(=O)(=O)NCC(=O)N2CCN(c3ccccn3)CC2)cc1 | 14.2% (inactive) | 87.1 | 101
